# High-throughput results deposited in PubChem by several laboratories.
# CYP2C19 act = increases human CYP2C19 enzyme activity | AID 1025 | 96,000 tested, under 10 active | activation factor at 5 µM | P33261 | recombinant CYP2C19, luciferin-H EGE luminescence; active compounds read high; 0 = fully inhibited enzyme, 1 = untreated enzyme;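 active = activation factor of at least 2 at 5 µM in the primary screen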;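 also: 0 = wells with 2.5 mM tranylcypromine and 1 = vehicle-only wells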
# CYP2C9 act = CYP2C9 (human) activation | P11712 | recombinant CYP2C9, luciferin-H conversion, luminescence; active compounds read high; factor 1 = untreated enzyme, 0 = blocked | activation factor at 5 µM | hit rate 1.4% among 96,000 | AID 1024;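 active = activation factor of 2 or more for CYP2C9 at a 5 µM dose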;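 also: 0 = sulfaphenazole-blocked wells and 1 = vehicle-only wells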
# Target sequence (P11712 whole entry, looked up): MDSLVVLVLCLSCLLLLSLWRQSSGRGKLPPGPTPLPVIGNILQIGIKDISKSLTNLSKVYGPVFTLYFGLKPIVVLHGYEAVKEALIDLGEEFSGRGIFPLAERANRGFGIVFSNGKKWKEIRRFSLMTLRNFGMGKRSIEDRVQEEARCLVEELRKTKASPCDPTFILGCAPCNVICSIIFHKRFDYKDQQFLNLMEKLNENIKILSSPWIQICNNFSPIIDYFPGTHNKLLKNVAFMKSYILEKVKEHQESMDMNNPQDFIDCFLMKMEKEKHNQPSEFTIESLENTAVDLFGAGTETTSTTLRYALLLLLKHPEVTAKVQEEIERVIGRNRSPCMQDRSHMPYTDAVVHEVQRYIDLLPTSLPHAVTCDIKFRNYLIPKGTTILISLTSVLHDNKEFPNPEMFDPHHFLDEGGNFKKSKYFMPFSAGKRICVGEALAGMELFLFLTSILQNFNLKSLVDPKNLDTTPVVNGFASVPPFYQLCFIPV
# CYP2C19 inh = blocks human cytochrome P450 2C19. P33261. hit rate 21% among 96,000. CYP2C19 Supersomes, luciferin-H EGE luminescence, 30 min. inhibition, % at 5 µM;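 active = CYP2C19 inhibition above a set limit at 5 µM in the primary screen, cut at about 50% in these data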;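 also: plate controls were negative control wells for no effect and 2.5 mM tranylcypromine positive control for full effect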
# EphB4 antag = EphB4-ephrin-B2 interaction antagonism; P54760; EphB4 LBD / TNYL-RAW-Alexa532 peptide, fluorescence polarization; inhibition, % at 7 µM; hit rate 0.15% among 97,000;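 active = inhibition above the screen-wide mean inhibition plus 3 SD, cut at about 15% in these data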;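 also: 0% = DMSO wells and 100% = excess unlabeled TNYL-RAW peptide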
# CYP2C9 inh = blocks human cytochrome P450 2C9; CYP2C9 Supersomes, luciferin-H conversion, luminescence; hit rate 20% among 96,000; P11712; AID 777; inhibition, % at 5 µM;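 active = blocking of liver enzyme CYP2C9 beyond about 50% at 5 µM, limit read from the data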
# * marks the source's active call; other numbers are inactive results; . = not tested or not shown. Only some compounds are listed: those with a hit (about 27% of all), similar ones and a draw of the others.
SMILES,CYP2C19 act,CYP2C9 act,CYP2C19 inh,EphB4 antag,CYP2C9 inh
Cc1cc(NC(=O)CCC(=O)N(CC(=O)NC2CCCC2)Cc2ccccc2Cl)no1,0.6,0.4,41.1,1.2,57.5*
COc1ccc(C(=O)COc2ccccc2N2C(=O)C3C4C=CC(C4)C3C2=O)cc1 (configuration not stated),0.9,0.9,8.4,-2.0,11.5
CCOC(=O)CSc1nc(-c2ccccc2)nc2c1oc1ccccc12,1.1,1.1,-14.9,5.3,-6.1
CCc1ccc(C2C(C#N)=C(N)SC(N)=C2C#N)cc1,0.7,0.6,30.9,-11.0,43.5
COc1ccccc1NC(=O)C(C)NS(=O)(=O)c1ccccc1 (configuration not stated),0.5,2.7*,50.6*,-1.0,-174.9
Cc1ccc(Cn2ccc(NC(=O)c3noc4c3CCCC4)n2)cc1,1,0.7,1.4,.,30.4
Fc1ccccc1/C=N/n1cnnc1,0.9,1,5.3,-4.5,0.1
COc1cccc(CNC(=O)C2CCCN(S(C)(=O)=O)C2)c1 (configuration not stated),0.9,0.3,7.9,.,74.9*
CCCCn1c(SCC(=O)Nc2cc(NC(=O)c3ccco3)ccc2C)nc2ccccc2c1=O,0.3,0.3,71.7*,-1.4,74.6*
CC(C)[C@H](N)c1nnc(SC/C=C/c2ccccc2)o1,0.2,0.8,82.5*,-1.9,15.6
COC(=O)C1=C(C)N(Cc2ccc(OC)cc2)C(=O)C1,0,0.7,97.4*,4.0,33.7
COc1cccc(Nc2nc(NCCO)c3ccccc3n2)c1,0.5,0.5,51.2*,-4.4,48.0
Cn1c(Oc2ccc(Cl)cc2)c(C=O)c2ccccc21,0.4,0.7,57.7*,5.6,30.4
Cc1ccc(NC(=O)CN(C)S(=O)(=O)c2cccs2)cc1F,0.3,0.7,68.6*,5.7,31.6
CCN(Cc1ccccc1)C(c1ccc(Cl)cc1)c1nnnn1C(C)(C)C (configuration not stated),0.8,0.8,16.3,-0.6,23.4
Cc1c(N=Cc2ccc(-c3ccc(Cl)cc3)o2)c(=O)n(-c2ccccc2)n1C,0.4,0.8,59.1*,.,18.4
O=C1c2ccccc2C(O)N1c1ccc(Cl)cc1 (configuration not stated),0.9,1.1,7.0,-6.3,-9.8
Nc1nc(SCC(=O)N2CCCC2)[nH]c(=O)c1-c1ccccc1,1.1,1.1,-8.7,-3.0,-12.1
CCn1c(=O)c(C2=NS(=O)(=O)c3ccccc3N2)c(O)c2ccccc21,1.2,0.4,-19.3,.,60.6*
Cc1ccc(CNC(=O)C(=O)NCCCn2ccnc2)cc1,.,.,.,5.7,.
CS(=O)(=O)N(CC(=O)Nc1ccc2c(c1)OCO2)c1ccccc1,0.7,0.8,26.9,.,20.7
CCOC(=O)c1cnc(SC)nc1Nc1cccc(F)c1,0.6,0.3,35.2,-2.3,69.7*
O=C(CCn1nnc2ccccc21)Nc1nnc(COc2ccccc2F)s1,0.7,0.9,32.2,3.3,10.4
COc1ccc(Cl)cc1C(=O)Nc1ccccc1N1CCN(C(=O)C(C)C)CC1,0.3,0.3,67.5*,-8.8,68.5*
O=C(CNS(=O)(=O)c1ccc2ccccc2c1)OCC(=O)c1ccc(Br)s1,0.7,2.3*,29.3,0.1,-131.8
SMILES,CYP2C19 act,CYP2C9 act,CYP2C19 inh,EphB4 antag,CYP2C9 inh
O=C(OCC(=O)N1CCCC1)c1cncc(Br)c1,0.8,0.9,16.9,2.1,5.9
CS(=O)(=O)N1CCc2cc(-c3csc(NC(=O)C(c4ccccc4)c4ccccc4)n3)ccc21,0.9,0.4,10.8,-11.9,57.5*
Cn1ccnc1SCC(=O)c1cc2ccccc2o1,0.4,1,59.4*,2.5,1.6
CC(C)CC(NS(=O)(=O)c1ccc2c(c1)oc(=O)n2C)C(=O)NCc1cccnc1 (configuration not stated),0.5,1,53.4*,1.6,-2.4
O=C(c1ccco1)N(Cc1cc2ccccc2[nH]c1=O)C1CCCCC1,0.9,0.5,13.3,-0.1,54.0*
COC(=O)c1c(NC(=O)c2ccc(Br)o2)sc(C)c1C,0.9,0.8,5.5,10.8,19.9
CCOc1ccccc1OCCOc1ccccc1OC(C)C,0.4,0.9,56.0*,-3.1,10.7
N#CCCN1CCN(Cc2cc(-c3ccccc3)ccc2O)CC1,0.8,0.9,16.0,-6.4,14.2
